Several values for one entry are separate records, joined by “and”; a condition that tells them apart may be missing. Identical values can stand only once. Some structures have more than one record in an assay (separate samples or runs), and their calls can disagree. Activity calls are given as the source filed them. Rule for the calls: active = hit-call score of the fitted dose curve at least 0.9, where 1 is the maximum; inactive = score below 0.9.
read-out: Vascular cell adhesion molecule 1 (VCAM1), VCAM1 (gene 7412); assay: BSK_4H_VCAM1: BioMAP Diversity Plus: 4H Assay for Vascular cell adhesion molecule 1 (VCAM1) Biomarker Activity (AID 2283033); details: primary human endothelial cells (HUVEC); actives raise or lower the signal
Method: BSK_4H is a cell-based, multiplexed-readout assay that uses umbilical vein endothelium, a human vascular primary cell, with measurements taken at 24 hours after chemical dosing in a 96-well plate.BSK_4H_VCAM1 is an assay component measured in the BSK_4H assay. It measures VCAM-1 antibody related to regulation of gene expression using ELISA technology.Data from the assay component BSK_4H_VCAM1 was analyzed into 1 assay endpoint. This assay endpoint, BSK_4H_VCAM1, was analyzed with bidirectional fitting relative to DMSO as the negative control and baseline of activity. Using a type of binding reporter, gain or loss-of-signal activity can be used to understand changes in the signaling as they relate to the gene VCAM1. Furthermore, this assay endpoint can be referred to as a primary readout, because this assay has produced multiple assay endpoints where this one serves a signaling function. To generalize the intended target to other relatable targets, this assay endpoint is annotated to the cell adhesion molecules intended target family, where the subfamily is Immunoglobulin CAM.
The levels of cell surface (or secreted, indicated by the prefix "s") biomarker endpoints were measured by ELISA. Overt cytotoxicity to cells in confluent adherent cultures (all systems other than the BT system) was assessed by measuring total protein levels using sulforhodamine B (SRB) staining in parallel cultures at the time of biomarker measurements, indicated as SRB endpoints. For proliferation assays for adherent cell types, individual cell types are cultured at sub-confluence and relative cell numbers quantified by SRB staining at time points optimized for each system (48 h: 3C and CASM3C systems; 72 h: BT and HDF3CGF systems; 96 h: SAg system). SRB was performed by staining cells with 0.1% SRB after fixation with 10% TCA and reading wells at 560 nm.Viability and proliferation of PBMC (T cells) was quantified by Alamar Blue reduction for the SAg and BT systems. For PBMC viability (referred to as PBMC Cytotoxicity within the assay endpoint names), cells were plated (75,000/well in a 96-well plate) and then chemical samples added for 1 h before addition of activators, SEB and TSST-1 (20 ng/mL final concentration each). Cells were incubated for 90 h. Then, Alamar Blue (20 uL/well) (Invitrogen, Cat DAL1100) was added for 6 h, and the plates were read with a fluorescence microplate reader at 546/580 nm (excitation/emission). For PBMC proliferation, cells were plated and activated as above but incubated for only 16 h prior to addition of Alamar Blue. Plates were read after 6 h.

Compound	outcome	AC50
CCOC(=O)C(C)Oc1ccc(Oc2cnc3cc(Cl)ccc3n2)cc1 (stereo not given)	inactive	
CCCN(CCC)C(=O)SCC	inactive	
CCC(O)=C1C(=O)CC(C(=O)O)CC1=O (stereo not given)	inactive	
CC(C)(c1ccc(O)cc1)c1ccc(O)cc1	inactive	7.53 µM (active)
CCCOC(=O)c1ccc(C(=O)OCCC)nc1	inactive	
COc1nc(C)nc(NC(=O)NS(=O)(=O)c2ccccc2OCCCl)n1	inactive	
S=C([S-])NCCNC(=S)[S-].[Mn+2]	inactive	
COC(=O)c1cccc(C)c1S(=O)(=O)NC(=O)Nc1nc(OCC(F)(F)F)nc(N(C)C)n1	inactive	
COC(=O)c1ccc(I)cc1S(=O)(=O)NC(=O)Nc1nc(C)nc(OC)n1	inactive	
CCCCCOC(=O)COc1cc(N2C(=O)C3=C(CCCC3)C2=O)c(F)cc1Cl	inactive	
C=CCOC(Cn1ccnc1)c1ccc(Cl)cc1Cl (stereo not given)	inactive	
CCCN(CCC)c1c([N+](=O)[O-])cc(C(F)(F)F)c(N)c1[N+](=O)[O-]		20 µM (active)
COC(=O)c1ccccc1S(=O)(=O)NC(=O)Nc1nc(OC(F)F)cc(OC(F)F)n1	inactive	
COC(=O)c1c(Cl)nn(C)c1S(=O)(=O)NC(=O)Nc1nc(OC)cc(OC)n1	inactive	
CC(C)(C)[C@@H](O)[C@@H](Cc1ccc(Cl)cc1)n1cncn1	inactive	
O=C(c1ccccc1)C1CCCCC1	inactive	
C#CCOC(=O)[C@@H](C)Oc1ccc(Oc2ncc(Cl)cc2F)cc1	inactive	
CCCCC(CC)CN1C(=O)C2C3C=CC(C3)C2C1=O (stereo not given)	inactive	
Oc1ccc(C(c2ccc(O)cc2)C(Cl)(Cl)Cl)cc1		26 µM (active)

Compound	outcome	AC50
N[C@@H](Cc1cc(I)c(Oc2ccc(O)c(I)c2)c(I)c1)C(=O)O	inactive	
COCCO	inactive	
S=C(S)NCCNC(=S)S.[Mn+2].[S-]C([S-])=NCCN=C([S-])[S-].[Zn+2]	inactive	10 µM (active)
CCN(CC)C(=O)c1cccc(C)c1	inactive	
c1ccc(Nc2ccccc2)cc1	inactive	
CCC(C)OC(=O)N1CCCCC1CCO (stereo not given)	inactive	
CCSC(=O)N(CC(C)C)CC(C)C	inactive	
COC(=O)c1ccccc1C(=O)O	inactive	
C[C@]12C[C@H](O)[C@H]3[C@@H](CCC4=CC(=O)CC[C@@]43C)[C@@H]1CC[C@@H]2C(=O)CO	inactive	
CCCCOC(=O)[C@@H](C)Oc1ccc(Oc2ccc(C(F)(F)F)cn2)cc1	inactive	
Cc1nn(C)c(Oc2ccccc2)c1C=NOCc1ccc(C(=O)OC(C)(C)C)cc1	inactive	
O=C(Nc1ccc([N+](=O)[O-])cc1Cl)c1cc(Cl)ccc1O		0.412 µM (active)
CCNc1nc(N)nc(Cl)n1	inactive	
CCOC(=O)C(C)Oc1ccc(Oc2nc3ccc(Cl)cc3o2)cc1 (stereo not given)	inactive	
CN(C)C(=O)Nc1ccc(Cl)c(Cl)c1	inactive	
CCOC(=O)COc1cc(-n2ncc(C(F)(F)F)c(C)c2=O)c(F)cc1Cl	inactive	
N#CSCSc1nc2ccccc2s1		5.21 µM (active) and 12.8 µM (active)
CCCCC(CC)COC(=O)c1ccccc1C(=O)O (stereo not given)	inactive	
C#C[C@]1(O)CC[C@H]2[C@@H]3CCC4=CC(=O)CC[C@@H]4[C@H]3CC[C@@]21CC	inactive	

Source: PubChem BioAssay (EPA / NIEHS)
